Shown are actives, neighbours in structure and some others; about 2.4% of the full set was active somewhere.
M1 PAM parental: nonselective activator or artifact in parental CHO-K1 calcium assay; activation, % at 3 µM; AID 602247; actives 0.02% (n = 360,000); ATP EC20, Fluo-8 calcium fluorescence; 0% at ATP EC20, 100% at ATP max;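 active means activation above the run cutoff, the mean activation of all test compounds plus 3 SD, cut at about 40% in these data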;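 further: peak over basal fluorescence ratio in a 140 s read after ATP addition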
CHO-K1 Ca ag: M1 agonist counterscreen hit in parental CHO-K1 cells | Fluo-8 calcium fluorescence; scaled to maximal ATP response, vehicle zero | activation, % at 3 µM | actives 0.48% (n = 360,000); in the data active means activation above about 15%;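 further: untransfected CHO-K1 host cells lacking M1 receptor as counterscreen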
CHRM1 agonist: agonists of human M1 muscarinic receptor | P11229 | CHO-K1 hM1, Fluo-8 calcium fluorescence, agonist mode; 0% DMSO, 100% acetylcholine EC100 | activation, % at 3 µM | actives 0.33% (n = 360,000) | AID 588814;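 active means activation above the run's mean compound activation plus 3 SD, cut at about 16% in these data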;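 further: peak over basal fluorescence ratio within a 140 s kinetic read after compound addition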
Target sequence (P11229 whole entry, looked up): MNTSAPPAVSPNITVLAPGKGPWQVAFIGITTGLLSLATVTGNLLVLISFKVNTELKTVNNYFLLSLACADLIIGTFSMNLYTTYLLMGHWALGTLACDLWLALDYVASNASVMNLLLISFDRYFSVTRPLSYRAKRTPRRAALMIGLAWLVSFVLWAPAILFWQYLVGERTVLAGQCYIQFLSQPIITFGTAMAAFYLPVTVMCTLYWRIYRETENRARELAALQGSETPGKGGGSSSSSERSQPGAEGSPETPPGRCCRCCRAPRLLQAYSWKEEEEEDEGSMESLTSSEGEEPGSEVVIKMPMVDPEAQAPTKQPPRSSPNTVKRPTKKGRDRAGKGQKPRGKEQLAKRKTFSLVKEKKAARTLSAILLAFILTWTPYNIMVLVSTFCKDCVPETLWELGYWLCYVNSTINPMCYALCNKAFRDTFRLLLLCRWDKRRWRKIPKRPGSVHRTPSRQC
CHRM1 PAM: positive allosteric modulators of human M1 muscarinic receptor; P11229; CHO-K1 hM1, Fluo-8 calcium fluorescence, ACh EC20; 0% = ACh EC20, 100% = maximal ACh; activation, % at 3 µM; actives 0.088% (n = 360,000); in the data active means activation above about 19%, passing the limit was not always enough
CHRM1 antagonist: blocks human M1 muscarinic receptor | P11229 | CHO-K1 hM1, Fluo-8 calcium fluorescence, ACh EC80 antagonist | inhibition, % at 3 µM | actives 1.3% (n = 360,000) | AID 588852;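 active means percent inhibition above its own plate's cutoff, namely the mean of that plate's compound wells plus 3 SD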;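 further: peak over basal fluorescence ratio during 140 s after agonist addition; 0% = ACh EC80 plus DMSO and 100% = DMSO alone without agonist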
CHO-K1 Ca antag: M1 antagonist counterscreen hit in parental CHO-K1 cells; AID 602250; ATP-induced calcium, Fluo-8 fluorescence; actives 0.6% (n = 360,000); inhibition, % at 3 µM;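 active means inhibition above a per-plate cutoff, the plate's mean sample inhibition plus 3 SD, cut at about 24% in these data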;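 further: 0% = DMSO plus EC80 ATP and 100% = DMSO alone without ATP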
* hit, by the source's call; x = not tested or not shown.

SMILES	M1 PAM parental	CHO-K1 Ca ag	CHRM1 agonist	CHRM1 PAM	CHRM1 antagonist	CHO-K1 Ca antag
COc1ccc(OC)c(S(=O)(=O)N2CCC(C(=O)Nc3ccc(C)c(C)c3)CC2)c1	-8	9	5	-12	36*	-5
Nc1ccccc1S(=O)(=O)NCCCCc1ccccc1	18	2	-7	1	3	-16
O=C(CN1CCN(C2CCCCC2)CC1)NCCC1=CCCCC1	-10	0	45*	-14	-9	2
Cc1ccc(C(C(=O)NC(C)(C)C)N(Cc2ccccc2)C(=O)c2snc(C(N)=O)c2N)o1 (stereo not drawn)	8	3	-5	-9	12	3
CCCN(C(=O)CSc1nnc2ccccn12)C1CCS(=O)(=O)C1 (stereo not drawn)	26	0	-1	9	-10	4
CN(C)c1ccc(/C=C/C(=O)c2cccc(Br)c2)cc1	5	53*	164*	-33	81*	40*
COc1cc(C2=NOC(C(=O)Nc3ccc4c(c3)OCO4)C2)cc(OC)c1OC (stereo not drawn)	-7	18*	4	-3	2	4
C[C@H]1CN([C@@H](C)CO)C(=O)CCCn2cc(nn2)CO[C@@H]1CN(C)S(=O)(=O)c1ccc(C#N)cc1	26	0	-4	3	-16	-16
O=C(Cn1cc(COc2ccc(Br)cc2[N+](=O)[O-])nn1)c1ccc(O)cc1	-9	2	-4	0	-5	25*
CC(C#N)(NC(=O)CN1CCN(S(=O)(=O)c2ccc(Br)cc2Cl)CC1)C1CC1 (stereo not drawn)	5	5	0	3	-2	-20
CCc1cc(C(=O)N2CCCC(C(=O)c3ccc(Oc4ccccc4)cc3)C2)n(C)n1 (stereo not drawn)	6	9	-2	-4	-2	-10
COc1cc(/C=C2/SC(=S)N(Cc3ccccc3)C2=O)ccc1OCC(=O)O	18	1	1	15	-10	0
COc1ccc(Nc2cc(NCCCO)c([N+](=O)[O-])c3nonc23)cc1	7	-2	-4	2	-4	-8
O=C(NC1CCCCCC1)c1cccc(N2CCCC2=O)c1	-6	0	-3	-13	6	32*
CC(Oc1ccc(Cl)cc1)C(=O)Nc1ccc(S(=O)(=O)N2CCOCC2)cc1 (stereo not drawn)	14	36*	38*	-3	8	5
COc1ccccc1NC(=O)C1CCCN(S(=O)(=O)c2ccc3c(c2)CC(C)N3C(C)=O)C1 (stereo not drawn)	-11	2	0	0	8	-11
CCc1cc(=O)oc2cc(C)cc(OCC(=O)NCCCN3CCOCC3)c12	8	0	-14	17	-10	-18
Cc1cccc(CCN2CCN=C2Nc2ccccc2)c1	7	8	-6	2	-10	-12
COc1cc(/C=N\NC(=O)c2ccc(-c3ccccc3)cc2)cc(Br)c1O	-2	0	-3	10	-7	-1
O=C(/C=C/[C@H]1O[C@@H](n2cnc3c(NC(=O)c4ccccc4)ncnc32)[C@H](O)[C@@H]1O)NCC1CCCO1 (stereo partly drawn)	4	0	3	8	-1	6
COc1cccc(C(=O)N2CCN(C(=O)C3COc4ccccc4O3)CC2)c1 (stereo not drawn)	12	1	0	0	4	-11
CCOC1(c2ccccc2)CC1C(=O)N/N=C/c1cccc([N+](=O)[O-])c1 (stereo not drawn)	13	2	-3	0	-4	-7
COc1ccc(CNC(=O)Cn2cc([N+](=O)[O-])cn2)cc1	-16	-1	-2	8	-8	57*
O=C(Cn1cc(C(=S)N2CCOCC2)c2ccccc21)N1CCOCC1	19	1	-2	9	-27	-6
O=C(NCC1CCCO1)c1cccs1 (stereo not drawn)	-2	0	-3	19*	-19	-1
SMILES	M1 PAM parental	CHO-K1 Ca ag	CHRM1 agonist	CHRM1 PAM	CHRM1 antagonist	CHO-K1 Ca antag
CCOC(=O)C1CCCN(C/C(O)=C(\C#N)c2nc(-c3ccccc3)cs2)C1 (stereo not drawn)	25	2	56*	-24	22	-23
Cc1cccc(C(=O)Oc2ccc(/C=N/NC(=O)c3ccccc3O)cc2)c1	8	10	-2	-18	23	6
CN(C)C(=O)/C(=C/c1ccc(-c2cccc([N+](=O)[O-])c2)o1)NC(=O)c1ccccc1	-4	22*	6	7	-7	4
CCCc1ccc(S(=O)(=O)N2CCN(C(C)C(=O)NCc3ccccc3)CC2)cc1 (stereo not drawn)	-10	0	-4	-4	1	6
O=C(O)c1c(-c2ccccc2)c2oc3ccccc3c2[nH]c1=O	-5	0	-2	-4	7	29*
CCC1CCCCN1CCCNC(=O)CSc1nc2nc(C)c(Cc3ccc(C)cc3)c(C)n2n1 (stereo not drawn)	-22	1	-13	-36	69*	-3
COc1ccc(CCNc2nc(-c3cccnc3)nc3ccccc23)cc1OC	-6	7	-8	-13	25*	23
COc1ccc(C(=O)NCCCCNC(=O)c2ccc(OC)c(OC)c2)cc1OC	-2	0	-3	1	-8	1
COc1ccccc1CN1CCN(Cc2nc(Cc3ccccc3)no2)CC1	3	0	-14	-7	-3	1
O=C(Nc1ccc2c(c1)OCO2)c1ccc2sc([C@H]3C[C@H](O)[C@@H](CO)O3)nc2c1	12	0	3	28*	-24	-4
CC(C)c1ccc(CNc2ccc3c(c2)ncn3C)cc1	27	11	-9	-14	34*	-11
Cc1ccc(-c2c(C(=O)N/N=C/c3cccs3)nnn2-c2nonc2N)cc1	24	13	18*	21	-21	-15
CCOc1ccc(NC(=S)N2CCC(C(=O)c3ccc(OC)cc3)CC2)cc1	15	1	0	29*	-30	-12
Nc1ccc(S(=O)(=O)Nc2nc(-c3ccccc3)cc(-c3ccccc3O)n2)cc1	13	2	20*	2	-13	-8
Cc1cc(C)n2c(Nc3c(C)cccc3C)c(CC(C)C)nc2n1	12	1	x	x	x	-15
Cc1ccc(SCCNC(=S)Nc2cc(C)cc(C)c2)cc1	15	4	-3	-19	21	-5
COc1ccccc1NS(=O)(=O)c1ccc(-c2cnc(C3CC3)o2)cc1	14	6	-1	0	0	-13
